Experimental data: ChEMBL document CHEMBL1961873, “Compounds: GSK PKIS; Assays: Nanosyn kinase panel” (2012)

Tests used:
[1] = target: T1, Inhibitor of nuclear factor kappa-B kinase subunit epsilon (Homo sapiens) (UniProt Q14164); settings: at 1 µM;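 note: reported values are averaged percent inhibition figures against human IKKε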
T1 sequence (whole entry): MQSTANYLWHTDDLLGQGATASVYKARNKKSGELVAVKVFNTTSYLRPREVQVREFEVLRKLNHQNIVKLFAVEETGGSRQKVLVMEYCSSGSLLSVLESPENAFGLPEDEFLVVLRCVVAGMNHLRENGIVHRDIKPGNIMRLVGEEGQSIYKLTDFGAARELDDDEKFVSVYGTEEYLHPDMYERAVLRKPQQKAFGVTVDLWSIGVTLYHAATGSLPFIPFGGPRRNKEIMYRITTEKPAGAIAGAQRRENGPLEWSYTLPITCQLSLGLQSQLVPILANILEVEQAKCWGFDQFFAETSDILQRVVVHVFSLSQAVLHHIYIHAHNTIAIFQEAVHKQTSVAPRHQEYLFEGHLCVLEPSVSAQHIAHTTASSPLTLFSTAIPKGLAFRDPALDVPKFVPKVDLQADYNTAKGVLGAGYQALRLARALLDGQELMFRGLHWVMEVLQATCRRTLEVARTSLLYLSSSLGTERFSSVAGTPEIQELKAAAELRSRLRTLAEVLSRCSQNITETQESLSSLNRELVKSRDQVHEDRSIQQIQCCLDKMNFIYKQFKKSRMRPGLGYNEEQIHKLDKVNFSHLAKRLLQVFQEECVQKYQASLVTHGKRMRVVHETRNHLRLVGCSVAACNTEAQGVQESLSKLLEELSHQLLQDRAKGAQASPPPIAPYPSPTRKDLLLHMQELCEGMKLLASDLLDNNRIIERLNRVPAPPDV

[2] = target: T2, Serine/threonine-protein kinase Nek1 (Homo sapiens) (UniProt Q96PY6); settings: at 0.1 µM
T2 sequence (whole entry): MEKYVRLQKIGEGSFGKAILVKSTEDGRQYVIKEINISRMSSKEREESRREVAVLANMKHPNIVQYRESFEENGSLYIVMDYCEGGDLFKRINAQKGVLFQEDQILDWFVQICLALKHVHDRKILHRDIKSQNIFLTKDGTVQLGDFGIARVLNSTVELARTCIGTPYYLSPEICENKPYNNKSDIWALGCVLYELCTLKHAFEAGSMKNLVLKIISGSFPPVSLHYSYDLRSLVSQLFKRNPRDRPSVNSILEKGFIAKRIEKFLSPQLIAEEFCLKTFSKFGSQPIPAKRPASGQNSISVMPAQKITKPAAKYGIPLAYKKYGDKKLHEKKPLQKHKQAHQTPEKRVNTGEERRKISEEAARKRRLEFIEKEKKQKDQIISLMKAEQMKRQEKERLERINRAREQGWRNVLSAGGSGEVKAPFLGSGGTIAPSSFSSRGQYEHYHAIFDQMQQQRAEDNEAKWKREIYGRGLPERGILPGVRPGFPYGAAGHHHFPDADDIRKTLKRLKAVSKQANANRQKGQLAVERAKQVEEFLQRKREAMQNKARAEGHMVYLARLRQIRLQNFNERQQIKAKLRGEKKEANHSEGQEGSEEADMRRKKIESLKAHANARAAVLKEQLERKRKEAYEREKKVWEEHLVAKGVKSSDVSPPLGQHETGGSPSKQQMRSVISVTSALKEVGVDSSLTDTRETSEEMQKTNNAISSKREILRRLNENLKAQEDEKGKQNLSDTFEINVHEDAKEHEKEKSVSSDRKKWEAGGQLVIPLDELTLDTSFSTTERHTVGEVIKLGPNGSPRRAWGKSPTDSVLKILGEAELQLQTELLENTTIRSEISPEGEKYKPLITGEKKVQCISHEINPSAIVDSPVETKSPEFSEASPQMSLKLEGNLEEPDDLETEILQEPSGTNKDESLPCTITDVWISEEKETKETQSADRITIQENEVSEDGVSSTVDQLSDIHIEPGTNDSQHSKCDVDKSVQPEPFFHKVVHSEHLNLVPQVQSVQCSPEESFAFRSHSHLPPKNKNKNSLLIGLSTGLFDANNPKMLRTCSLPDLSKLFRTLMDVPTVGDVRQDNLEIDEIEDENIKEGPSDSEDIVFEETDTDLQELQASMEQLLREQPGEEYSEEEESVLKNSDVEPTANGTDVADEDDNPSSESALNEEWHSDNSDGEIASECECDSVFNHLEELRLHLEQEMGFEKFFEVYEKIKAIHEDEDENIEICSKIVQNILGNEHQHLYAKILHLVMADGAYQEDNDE

[3] = target: T2, Serine/threonine-protein kinase Nek1 (Homo sapiens); settings: at 1 µM
[4] = target: T3, Serine/threonine-protein kinase Nek2 (Homo sapiens) (UniProt P51955); settings: at 0.1 µM
T3 sequence (whole entry): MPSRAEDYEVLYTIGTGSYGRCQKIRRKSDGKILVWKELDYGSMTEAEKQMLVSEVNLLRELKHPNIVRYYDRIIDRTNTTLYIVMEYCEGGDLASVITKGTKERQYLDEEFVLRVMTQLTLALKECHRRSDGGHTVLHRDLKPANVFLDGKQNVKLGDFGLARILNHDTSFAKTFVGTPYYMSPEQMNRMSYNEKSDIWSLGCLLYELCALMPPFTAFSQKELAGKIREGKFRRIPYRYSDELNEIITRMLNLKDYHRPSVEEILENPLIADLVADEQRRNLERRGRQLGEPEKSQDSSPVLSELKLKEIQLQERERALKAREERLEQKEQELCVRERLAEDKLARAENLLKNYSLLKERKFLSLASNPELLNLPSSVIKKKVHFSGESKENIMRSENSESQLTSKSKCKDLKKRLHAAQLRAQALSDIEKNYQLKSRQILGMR

[5] = target: T3, Serine/threonine-protein kinase Nek2 (Homo sapiens); settings: at 1 µM
[6] = target: Serine/threonine-protein kinase Nek6 (Homo sapiens) (UniProt Q9HC98); settings: at 0.1 µM
[7] = target: Serine/threonine-protein kinase Nek6 (Homo sapiens) (UniProt Q9HC98); settings: at 1 µM
[8] = target: Serine/threonine-protein kinase Nek7 (Homo sapiens) (UniProt Q8TDX7); settings: at 0.1 µM
[9] = target: Serine/threonine-protein kinase Nek7 (Homo sapiens) (UniProt Q8TDX7); settings: at 1 µM
[10] = target: T4, Serine/threonine-protein kinase Nek9 (Homo sapiens) (UniProt Q8TD19); settings: at 0.1 µM;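 note: reported value is the mean percent inhibition of NEK9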
T4 sequence (whole entry): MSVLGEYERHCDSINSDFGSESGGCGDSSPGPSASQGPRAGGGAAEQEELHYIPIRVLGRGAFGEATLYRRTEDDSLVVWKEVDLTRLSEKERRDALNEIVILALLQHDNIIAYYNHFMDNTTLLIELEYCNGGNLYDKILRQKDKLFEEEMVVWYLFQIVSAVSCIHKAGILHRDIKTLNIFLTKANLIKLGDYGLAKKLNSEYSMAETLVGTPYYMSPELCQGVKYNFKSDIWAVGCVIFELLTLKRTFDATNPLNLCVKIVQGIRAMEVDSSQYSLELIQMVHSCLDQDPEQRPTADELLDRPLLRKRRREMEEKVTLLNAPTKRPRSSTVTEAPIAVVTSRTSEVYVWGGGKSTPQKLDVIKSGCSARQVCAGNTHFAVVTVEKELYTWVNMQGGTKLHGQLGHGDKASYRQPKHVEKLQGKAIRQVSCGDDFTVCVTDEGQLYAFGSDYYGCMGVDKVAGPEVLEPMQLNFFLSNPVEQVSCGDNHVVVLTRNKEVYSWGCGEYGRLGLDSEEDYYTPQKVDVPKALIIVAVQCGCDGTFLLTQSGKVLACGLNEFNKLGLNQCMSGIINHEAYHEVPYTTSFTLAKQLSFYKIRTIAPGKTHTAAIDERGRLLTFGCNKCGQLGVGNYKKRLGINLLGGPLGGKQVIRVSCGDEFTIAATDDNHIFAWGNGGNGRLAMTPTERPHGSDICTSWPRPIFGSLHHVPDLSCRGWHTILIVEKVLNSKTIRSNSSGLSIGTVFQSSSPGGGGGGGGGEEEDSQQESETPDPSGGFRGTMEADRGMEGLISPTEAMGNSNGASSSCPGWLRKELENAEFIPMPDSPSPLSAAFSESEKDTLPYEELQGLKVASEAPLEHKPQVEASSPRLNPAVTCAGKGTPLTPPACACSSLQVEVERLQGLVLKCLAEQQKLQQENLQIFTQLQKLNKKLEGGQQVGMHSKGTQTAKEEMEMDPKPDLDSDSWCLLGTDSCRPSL

Serine/threonine-protein kinase Nek7 (Homo sapiens), sequence (Q8TDX7 whole entry, looked up): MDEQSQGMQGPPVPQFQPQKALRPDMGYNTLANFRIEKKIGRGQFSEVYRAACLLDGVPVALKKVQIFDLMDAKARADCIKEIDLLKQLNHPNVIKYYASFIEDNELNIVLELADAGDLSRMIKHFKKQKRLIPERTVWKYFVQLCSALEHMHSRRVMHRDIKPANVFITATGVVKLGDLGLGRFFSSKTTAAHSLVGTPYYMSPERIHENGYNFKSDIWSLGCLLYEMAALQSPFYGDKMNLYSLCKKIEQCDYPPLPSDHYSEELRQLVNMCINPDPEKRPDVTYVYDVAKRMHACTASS
Serine/threonine-protein kinase Nek6 (Homo sapiens), sequence (Q9HC98 whole entry): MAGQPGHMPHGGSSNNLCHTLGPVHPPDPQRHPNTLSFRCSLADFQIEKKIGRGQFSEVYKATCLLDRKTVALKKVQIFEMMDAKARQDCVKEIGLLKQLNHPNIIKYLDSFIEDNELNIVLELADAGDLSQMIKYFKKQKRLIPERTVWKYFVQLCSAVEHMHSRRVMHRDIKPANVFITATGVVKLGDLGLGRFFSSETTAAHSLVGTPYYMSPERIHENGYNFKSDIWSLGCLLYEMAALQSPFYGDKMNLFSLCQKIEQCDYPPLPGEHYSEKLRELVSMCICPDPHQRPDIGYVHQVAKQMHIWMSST

| SMILES | inhibition [1] [%] | inhibition [2] [%] | inhibition [3] [%] | inhibition [4] [%] | inhibition [5] [%] | inhibition [6] [%] | inhibition [7] [%] | inhibition [8] [%] | inhibition [9] [%] | inhibition [10] [%] |
| --- | --- | --- | --- | --- | --- | --- | --- | --- | --- | --- |
| COc1ccc(-c2ccc3c(NC(=O)C4CC4)n[nH]c3n2)cc1 | -8.46 | 0.44 | 2.1 | 1.84 | 1.4 | 2.4 | 3.26 | 2.52 | 1.09 | 4 |
| O=C(Nc1ccc(Oc2ccc3[nH]c(NC(=O)c4ccccc4)nc3c2)cc1)Nc1cc(C(F)(F)F)ccc1F | 3.04 | 1.92 | 2.89 | 4.15 | 3.11 | 3.73 | 1.7 | 4.29 | 4.36 | 9.72 |
| Cc1nnc(-c2ccc(C)c(-c3ccc(C(=O)NCc4ccc(Cl)cc4)cc3)c2)o1 | 5.13 | 2.48 | 4.54 | 4.28 | 3.25 | 3.46 | 5.29 | 5.57 | 3.78 | 6.68 |
| O=C(Nc1n[nH]c2nc(-c3ccc(O)cc3)c(Br)cc12)C1CC1 | 12.2 | 3.52 | 11.2 | 6.4 | 9 | 3.51 | 15.2 | 13.2 | 46.3 | 13.9 |
| COC(=O)Nc1nc2ccc(Sc3ccc(NC(=O)Nc4cc(C(F)(F)F)ccc4F)cc3)cc2[nH]1 | -1.36 | -0.58 | 1.18 | 0.6 | -0.82 | 0.73 | -0.98 | -0.35 | -3.05 | -1.77 |
| COc1ccc(C2=C(N3CCc4ccccc43)C(=O)NC2=O)cc1 | 19.1 | 2.77 | 5.54 | 5.3 | 6.47 | 2.74 | 1.65 | 3.11 | 3.74 | 11.3 |
| COc1ccc2ncn(-c3cc(O[C@H](C)c4ccccc4Cl)c(C(N)=O)s3)c2c1 | 4.23 | 4.81 | 24.8 | 5.9 | 10.3 | 0.15 | 0.34 | 3.12 | 6.32 | 31.8 |
| Cc1ccc(C(=O)NC(C)C)cc1-c1ccc(C(=O)NCC2CC2)cc1 | -4.16 | -1.29 | -1.39 | -3.14 | -3.6 | -3.09 | -3.72 | -6.3 | -4.59 | 3.16 |
| FC(F)(F)c1cccc(Nc2nccc(-c3cnn4nc(-c5ccccc5)ccc34)n2)c1 | 5.2 | 2.32 | 2.59 | 1.73 | 4.5 | -0.41 | -0.37 | 2.4 | 1.88 | 8.12 |
| N#Cc1ccc(Oc2nccc(-c3c(-c4ccc(F)cc4)ncn3C3CCNCC3)n2)cc1 | 5.32 | 2.19 | 2.49 | 4.13 | 4.63 | 3.13 | 3.68 | 3.62 | 6.16 | 9.06 |
| COc1ccc2cc(-c3c(-c4ccncc4)nc(-c4ccc([S+](C)[O-])cc4C)n3C)ccc2c1 (centres undefined) | -2.02 | 0.36 | 0.54 | -0.64 | -0.11 | 0.58 | 1.1 | 2.37 | 0.01 | 3.4 |
| c1ccc(-c2n[nH]cc2-c2ccnc(-c3ccc(OCCN4CCOCC4)cc3)c2)nc1 | -6.6 | 1.71 | -2.23 | -2.95 | -2.74 | -1.49 | -2.27 | -5.33 | -3.67 |  |
| CN(c1ccc(NC(=O)Nc2c(Cl)cccc2Cl)cc1)c1ccnc(Nc2cccc(CS(C)(=O)=O)c2)n1 | 8.6 | 1.38 | 1.93 | 0.12 | 1.07 | 0.64 | 1.86 | 1.01 | 1.59 | -4.22 |
| C[C@@H](Oc1cc(-n2cnc3ccc(OCC4CCN(C)CC4)cc32)sc1C(N)=O)c1ccccc1Cl | 7.27 | 17.6 | 54.1 | 22.1 | 64.9 | 0.14 | 0.47 | 4.32 | 9.78 | 77.4 |
| COc1cc(Nc2ncc(-c3ccccc3)o2)cc(OC)c1OC | 1.15 | -1.04 | 1.71 | -1.53 | -0.62 | -1.01 | -3.53 | -3.32 | 3.67 | 5.06 |
| Fc1ccc(-c2ncn(C3CCNCC3)c2-c2ccnc(Oc3ccc4c(c3)OCO4)n2)cc1 | 5.91 | 3.2 | 6.26 | 7.49 | 6.41 | 1.13 | 1.67 | 2.69 | 4.77 | 7.85 |
| COc1cc(Nc2ncc3c(C)nc(-c4cccc(C(F)(F)F)c4)n3n2)cc(OC)c1OC | 18.9 | 4.76 | 21.8 | 7.77 | 37.5 | 4.4 | 9.1 | 5.91 | 10.5 | 54.9 |
